# Source: PubChem
# PfHsp40 yeast: rescue of PfHsp40-mediated yeast toxicity; growth rescue, % at 12.5 µM; 340,000 compounds, 0.68% hits; S. cerevisiae expressing PfHsp40, growth rescue, ATP luminescence; in the data active = growth rescue above about 28%, passing the limit was not always enough;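 note: yeast W303a lacking pdr1 and pdr3 grown in galactose medium; growth measured after three days at 30 °C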
# RN4220 kill: kills Staphylococcus aureus RN4220; S. aureus RN4220 growth, OD600, 16 h; inhibition, % (no concentration beside the values); 330,000 compounds, 0.33% hits; AID 1259311; in the data active = inhibition above about 85%;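 note: plate controls were untreated cells for no effect and reference antibiotic for full effect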
# ugtP null kill: growth inhibition of S. aureus ugtP deletion strain; S. aureus RN4220 ugtP deletion, OD600 growth, 16 h; growth inhibition, % (concentration not given with the values); 330,000 compounds, 0.54% hits; AID 1259309; in the data active = growth inhibition above about 68%;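 note: plate controls were untreated wells for no effect and antibiotic for full effect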
# BJeLR lethal: BJeLR cell viability loss; BJeLR (HRASV12) viability, CellTiter-Glo ATP luminescence, 48 h; inhibition, % (no concentration beside the values); 300,000 compounds, 0.17% hits; AID 1554; in the data active = inhibition above about 50%
# CCHFV vOTU inh: CCHFV vOTU protease inhibition. Pep-AMC fluorescence. inhibition, % at 11.5 µM. 370,000 compounds, 0.55% hits; in the data active = inhibition above about 30%; note: 0% = vehicle wells with enzyme and 100% = no enzyme wells
# Starred values were filed as active, the others as inactive; ? = inconclusive; · = no result given; ! = not confirmed by another sample. A selection: hits, their analogues and other compounds. The true share with any hit is near 1.6%.
SMILES,PfHsp40 yeast,RN4220 kill,ugtP null kill,BJeLR lethal,CCHFV vOTU inh
CC(C)(C)c1nc(NC(=O)Nc2ccccc2)sc1Br,0.2,96.8*,92.3*,5.1,12.9
CCC(Oc1ccccc1)C(=O)Nc1ncc([N+](=O)[O-])s1 (stereo not drawn),166.2*,21.3,41.2,-10.6,17.9
O=C(C1CC1)N(Cc1ccco1)c1nc(-c2ccccc2)cs1,-1.9,-4.6,96.4*,6.0,2.2
Cc1cc2c(cc1S(=O)(=O)Nc1ccc(OC(F)(F)F)cc1)OCC(=O)N2,0.2,-8.3,91.7*,6.5,5.7
N#CC(C#N)=C1C=CC=CN1/C(=C\c1ccco1)C(=O)c1ccc(Br)cc1,3.1,98.7*,98.4*,·,3.4
CC(NC(=O)C12CC3CC(CC(C3)C1)C2)C(=O)NN=CC1=C(N2CCOCC2)/C(=C\c2ccccc2)CC1 (stereo not drawn),·,-10.1,-7.8,·,·
COc1cc(C=Nn2nnnc2N)ccc1OCc1c(C)no[n+]1[O-],·,8.1,-2.2,·,·
COC(=O)COC(=O)c1ccccc1NC(=O)c1ccccc1,245.4*,-0.7,7.2,5.4,13.7
CC(=NN=C(N)SC1CC(=O)N(c2ccc(Cl)c(Cl)c2)C1=O)c1cccs1 (stereo not drawn),·,100.3*,98.8*,·,·
CC(=O)c1ccc2c(c1)C1C=CCC1C(C(=O)O)N2 (stereo not drawn),9.7,11.0,-5.9,·,49.8*
CCCC(=O)Nc1ccc(S(=O)(=O)N2CCCC2)cc1,1.3,0.2,-1.2,9.8,6.2
COc1cccc(CNC(=O)CSc2ccc(-c3ccccn3)nn2)c1,357.4*,3.0,10.3,-4.0,-11.9
CN1C(=O)C2(N=c3ccccc3=N2)c2ccccc21,55.0*,·,·,-2.6,·
CCC(=NNC(=O)c1ccccc1O)c1c(C)[nH]n(-c2ccccc2)c1=O,·,92.5*,97.9*,·,·
CCc1ccc(NC(=O)CON=C(C)c2cc3ccccc3o2)cc1,·,-5.4,7.7,·,·
O=C(CN1C(=O)C(=Cc2ccccc2)SC1=S)Nc1cccnc1,·,4.0,-6.1,·,·
CC1(C)C(C=C(Cl)Cl)C1C(=O)Nc1ccc([N+](=O)[O-])cc1 (stereo not drawn),·,87.1*,93.9*,·,2.6
COc1ccc(NC(=S)N/N=C2\CC(C)(C)Oc3ccc(O)cc32)cc1,39.3*,·,·,-10.5,2.5
COc1cc(SC)ccc1C(=O)Nc1ccc(C)cc1C,-0.6,0.4,5.7,-9.1,3.5
CC1=NN(C(N)=S)C(=O)C1N=Nc1cccc(Cl)c1C (stereo not drawn),104.1*,9.4,13.1,-1.0,4.3
COc1ccc(/C=N/NC(=O)c2[nH]c3ccc(Br)cc3c2-c2ccccc2)cc1,0.1,·,·,55.1*,-10.5
NC(Cc1ccc([N+](=O)[O-])cc1)=NOC(=O)c1ccco1,·,1.3,9.2,·,·
COc1ccc(/C=C/C(=O)NCCCN2CCCCCC2)cc1,-1.1,2.0,5.8,-1.7,0.2
CCc1ccc(Nc2c([N+](=O)[O-])c(=O)oc3ccccc23)cc1,115.9*,0.3,-6.8,5.4,3.0
COc1ccccc1NC(=O)COC(=O)c1cc2ccccc2cc1O,-0.4,3.1,3.3,·,13.1
SMILES,PfHsp40 yeast,RN4220 kill,ugtP null kill,BJeLR lethal,CCHFV vOTU inh
COc1ccc(C=NNC(=O)COc2cccc3ccccc23)c(C(=O)O)c1OC,·,-4.6,-2.7,·,·
Cc1ccc(C2CC2C(=O)NNC(=S)Nc2cccc(C)c2)cc1 (stereo not drawn),?,2.3,8.4,4.3,-5.5
COc1ccc(CC(N)c2csc(NC(=O)NCc3ccccc3)n2)cc1 (stereo not drawn),·,·,·,·,7.5
FC(F)(F)c1cccc(N2CCNCC2)c1,·,1.8,-2.0,6.6,·
Cc1ccc(C=NNC(=O)C2CC(=O)N(c3ccccc3)C2)o1 (stereo not drawn),·,-2.6,0.9,·,·
CCCSC(=S)c1c(C)[nH]n(-c2ccccc2)c1=O,305.0*,90.8*,89.8*,-1.9,17.6
Cc1nn(C)c(C(=O)Sc2ccccc2)c1[N+](=O)[O-],-1.2,-2.4,7.7,-1.1,2.9
O=C1NC(=S)N(C2CC2)C(=O)/C1=C/c1ccc2c(c1)CCN2CCCCl,63.3*,5.6,1.7,3.5,5.8
C=CCOc1cccc(C=C2C(=O)N(Cc3ccc(C)cc3)C(C)=C2C(=O)OC)c1,·,-5.6,-8.5,·,·
NC(N)=NC(=O)c1nc(Cl)c(N)nc1N,0.0,9.0,98.1*!,5.9,-18.5
Cc1ccc(OCC(=O)OCCN2C(=O)c3ccccc3C2=O)cc1C,-0.3,·,·,6.6,-6.9
Cc1ccc(N2C(=O)N3C(c4ccc(F)cc4)C4C(=O)N(C5CCCCC5)C(=O)C4[C@]3(Cc3ccccc3)C2=O)cc1 (stereo partly drawn),·,14.3,10.9,·,·
CCOC(=O)c1ccc(NC(=O)Cn2ncc(Cl)c(Cl)c2=O)cc1,34.3*,6.3,-7.0,11.8,-1.6
COc1ccc(C(=O)c2ccc(Cl)cc2)cc1,-1.2,14.3,6.5,2.2,6.9
Fc1ccccc1COc1cccc(C=Nn2cnnc2)c1,·,5.3,-6.5,·,·
CCn1cc(C(=O)O)c(=O)c2cnc(N3CCN(C(=S)NC(=O)c4ccc(F)c(F)c4)CC3)nc21,-1.2,10.8,14.0,8.3,-5.1
Cc1ccc(CNC(=O)CSc2ccc(-c3cccs3)nn2)cc1,0.2,2.9,12.5,6.1,-0.7
Cc1ccc(-c2ccc(C=NNC(=O)c3cc4c(ccc5ccccc54)o3)o2)cc1[N+](=O)[O-],·,0.7,-3.8,·,·
Cc1ccc(O)c(-c2cc(-c3ccccc3C)[nH]n2)c1,321.7*,·,·,3.5,16.4
Cc1ccc(Oc2cc([N+](=O)[O-])cc3c2C(=O)Nc2ccccc2O3)cc1,-2.0,96.9*,91.1*,-0.5,7.8
O=C(CNc1cccc2ccccc12)N/N=C/c1ccc([N+](=O)[O-])o1,2.1,·,·,-3.2,16.6
Cc1ccc(C)c(NC(=S)NN=C2CCCCc3ccccc32)c1,·,4.0,58.0,·,·
CCc1nnc(NN=Cc2ccc(-c3ccc([N+](=O)[O-])cc3)o2)n1N,·,8.9,-19.0,·,·
O=S(=O)(c1ccc(NC(=S)Nc2ccccc2)cc1)N1CCOCC1,0.6,-1.9,10.9,-10.1,0.2
CCCC(=O)OCCNc1cc(Sc2nccn2C)c2nonc2c1[N+](=O)[O-],-1.3,5.0,6.2,93.5*,27.2
SMILES,PfHsp40 yeast,RN4220 kill,ugtP null kill,BJeLR lethal,CCHFV vOTU inh
CC(C)n1cc(C=NNC(=O)COc2cccc3cccnc23)c2ccccc21,·,8.0,-24.1,·,·
Cc1ccccc1CN(C)CCS(=O)(=O)c1cc(Cl)ccc1Cl,60.7*,·,·,-3.8,1.3
COc1cc2c(ccc3c4cc(OC)c(OC)cc4c[n+](C)c23)cc1O,126.9*,·,·,·,18.7
CC(C)CCC[C@](C)(O)c1ccc(C(=O)O)cc1O,·,·,·,·,9.7
CC1CN(C(C)CO)C(=O)c2cccc(NS(=O)(=O)c3cn(C)cn3)c2OC1CN(C)Cc1ccc(C(=O)O)cc1 (stereo not drawn),·,1.0,4.3,·,·
Cc1ccccc1Nc1nc(N)nc(CCl)n1,-0.4,2.3,2.5,66.9*,2.9
O=C(COC(=O)c1ccccc1C(=O)c1ccccc1)Nc1ccc(SC(F)F)cc1,94.2*,5.2,-5.4,-13.7,-2.2
N=C(N)c1ccc(Cl)cc1,-0.4,3.1,-1.3,-15.7,-14.9
CCc1sc(N(C(=O)Cc2ccccc2)c2ccccc2F)nc1-c1ccc(C)cc1,-0.3,-10.9,84.8*,-7.9,5.8
CC1(C)C[C@H]2C=C(C=O)[C@]3(C=O)C[C@]3(C)[C@H]2C1,-1.1,·,·,92.0*,-1.9
